Laboratory results as given in the supplement of paper PMC7261846.
Where a name gives a salt, the structure may show the parent alone. ± gives the uncertainty stated by the source.

Tested on: Candida albicans SNY425 biofilm
Experiment: biofilm OD600 with compound plus antifungal (OD600 (absorbance)); higher = more biofilm remaining
[1] = assay detail: disruption of 24-h mature biofilm (compound + antifungal for a second 24 h)
[2] = assay detail: sustained inhibition (compound + antifungal during 90-min adherence and 24-h growth)

SMILES | biofilm OD600 [1] | biofilm OD600 [2]
O=C1Nc2ccc([N+](=O)[O-])cc2C1=O [5-Nitroisatin] + OC(Cn1cncn1)(Cn1cncn1)c1ccc(F)cc1F [fluconazole] (first compound 12.5 µM) | 0.249 ± 0.0083 | 0.107 ± 0.011
CCOC(=O)c1ccc(OC(=O)CCCCCNC(=N)N)cc1 [Gabexate mesylate] + C[C@@H]1[C@H](O)[C@@H](C)/C=C/C=C/C=C/C=C/C=C/C=C/C=C/[C@H](O[C@@H]2O[C@H](C)[C@@H](O)[C@H](N)[C@@H]2O)C[C@@H]2O[C@](O)(C[C@@H](O)C[C@@H](O)[C@H](O)CC[C@@H](O)C[C@@H](O)CC(=O)O[C@H]1C)C[C@H](O)[C@H]2C(=O)O [amphotericin B] (first compound 12.5 µM) | 0.281 ± 0.012 | 0.201 ± 0.0075
COC(=O)N[C@H](C(=O)N[C@@H](Cc1ccccc1)[C@@H](O)CN(Cc1ccc(-c2ccccn2)cc1)NC(=O)[C@@H](NC(=O)OC)C(C)(C)C)C(C)(C)C [atazanavir] + C[C@@H]1[C@H](O)[C@@H](C)/C=C/C=C/C=C/C=C/C=C/C=C/C=C/[C@H](O[C@@H]2O[C@H](C)[C@@H](O)[C@H](N)[C@@H]2O)C[C@@H]2O[C@](O)(C[C@@H](O)C[C@@H](O)[C@H](O)CC[C@@H](O)C[C@@H](O)CC(=O)O[C@H]1C)C[C@H](O)[C@H]2C(=O)O [amphotericin B] (first compound 12.5 µM) | 0.286 ± 0.013 | 0.213 ± 0.0068
Cc1c(O)cccc1C(=O)N[C@@H](CSc1ccccc1)[C@H](O)CN1C[C@H]2CCCC[C@H]2C[C@H]1C(=O)NC(C)(C)C [nelfinavir] + C[C@@H]1[C@H](O)[C@@H](C)/C=C/C=C/C=C/C=C/C=C/C=C/C=C/[C@H](O[C@@H]2O[C@H](C)[C@@H](O)[C@H](N)[C@@H]2O)C[C@@H]2O[C@](O)(C[C@@H](O)C[C@@H](O)[C@H](O)CC[C@@H](O)C[C@@H](O)CC(=O)O[C@H]1C)C[C@H](O)[C@H]2C(=O)O [amphotericin B] (first compound 12.5 µM) | 0.237 ± 0.0057 | 0.112 ± 0.01
O=C(NCCCCN1CCOCC1)c1cc2ccccc2o1 + C[C@@H]1[C@H](O)[C@@H](C)/C=C/C=C/C=C/C=C/C=C/C=C/C=C/[C@H](O[C@@H]2O[C@H](C)[C@@H](O)[C@H](N)[C@@H]2O)C[C@@H]2O[C@](O)(C[C@@H](O)C[C@@H](O)[C@H](O)CC[C@@H](O)C[C@@H](O)CC(=O)O[C@H]1C)C[C@H](O)[C@H]2C(=O)O [amphotericin B] (first compound 12.5 µM) | 0.262 ± 0.0087 | 0.216 ± 0.013
Cc1ccc(S(=O)(=O)N[C@@H](Cc2ccccc2)C(=O)CCl)cc1 + OC(Cn1cncn1)(Cn1cncn1)c1ccc(F)cc1F [fluconazole] (first compound 4 µM) | 0.241 ± 0.01 | 0.0966 ± 0.012
NC(=O)c1cccc(-c2cccc(OC(=O)NC3CCCCC3)c2)c1 + OC(Cn1cncn1)(Cn1cncn1)c1ccc(F)cc1F [fluconazole] (first compound 12.5 µM) | 0.283 ± 0.0052 | 0.118 ± 0.0073
Cc1ccc(S(=O)(=O)N[C@@H](Cc2ccccc2)C(=O)CCl)cc1 + CC[C@H](C)C[C@H](C)CCCCCCCCC(=O)N[C@H]1C[C@@H](O)[C@@H](NCCN)NC(=O)[C@@H]2[C@@H](O)CCN2C(=O)[C@H]([C@H](O)CCN)NC(=O)[C@H]([C@H](O)[C@@H](O)c2ccc(O)cc2)NC(=O)[C@@H]2C[C@@H](O)CN2C(=O)[C@H]([C@@H](C)O)NC1=O [caspofungin] (first compound 4 µM) | 0.251 ± 0.011 | 0.152 ± 0.013
Cc1cccc(C)c1OCC(=O)N[C@@H](Cc1ccccc1)[C@@H](O)C[C@H](Cc1ccccc1)NC(=O)[C@H](C(C)C)N1CCCNC1=O [lopinavir] + OC(Cn1cncn1)(Cn1cncn1)c1ccc(F)cc1F [fluconazole] (first compound 12.5 µM) | 0.246 ± 0.01 | 0.141 ± 0.021
CC(C)C[C@@H](C=O)NC(=O)[C@H](CC(C)C)NC(=O)[C@H](CC(C)C)NC(=O)OCc1ccccc1 + C[C@@H]1[C@H](O)[C@@H](C)/C=C/C=C/C=C/C=C/C=C/C=C/C=C/[C@H](O[C@@H]2O[C@H](C)[C@@H](O)[C@H](N)[C@@H]2O)C[C@@H]2O[C@](O)(C[C@@H](O)C[C@@H](O)[C@H](O)CC[C@@H](O)C[C@@H](O)CC(=O)O[C@H]1C)C[C@H](O)[C@H]2C(=O)O [amphotericin B] (first compound 12.5 µM) | 0.29 ± 0.0045 | 0.209 ± 0.017
